GLP-1R inv ag = GLP-1 receptor (human) inverse agonism; P43220; HEK293 GLP-1R CRE-luciferase, luminescence, 24 h; GLP-1R form is constitutively active; Potency, µM (top dose mostly 38.3 µM), inactives show at the highest dose activity change, negative = inhibition, most hits filed as inhibitors; hit rate 1.6% among 410,000; AID 624417; further: on the % scale 0 is the no-effect control and ±100 the full control effect; nearly all actives have a fitted effect of over 55% in size
Target sequence (P43220 whole entry, looked up): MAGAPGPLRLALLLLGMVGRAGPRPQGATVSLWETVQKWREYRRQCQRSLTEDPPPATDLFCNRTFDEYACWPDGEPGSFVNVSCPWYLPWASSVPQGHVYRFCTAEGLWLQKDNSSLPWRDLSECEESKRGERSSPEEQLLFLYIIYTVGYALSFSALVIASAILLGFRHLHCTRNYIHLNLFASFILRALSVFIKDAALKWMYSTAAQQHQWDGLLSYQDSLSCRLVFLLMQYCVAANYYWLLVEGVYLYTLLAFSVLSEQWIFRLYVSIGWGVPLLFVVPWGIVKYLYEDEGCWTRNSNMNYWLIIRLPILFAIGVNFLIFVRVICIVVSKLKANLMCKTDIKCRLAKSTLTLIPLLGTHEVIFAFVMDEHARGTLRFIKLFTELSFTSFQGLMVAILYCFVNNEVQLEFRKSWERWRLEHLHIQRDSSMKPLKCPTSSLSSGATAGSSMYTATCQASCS
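Seeding at 200 cells/uL, 12 h culture, 24 hr compound treatment, then luciferase reagent and a luminescence read; cells are HEK293 stably expressing a constitutively active GLP-1R plus cAMP-responsive luciferase.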
a7 integrin act = activates integrin-mediated alleviation for muscular dystrophy; AID 624291; hit rate 0.064% among 350,000; alpha7betagal myoblasts, beta-gal FDG fluorescence, 48 h; Potency, µM (series often up to 38.3 µM), for the others: at the top dose activation, hits mostly activators;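 further: 100% = response of the positive control SU9516; nearly all actives have a fitted effect of over 60% in size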
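Alpha7betagal+/- myoblasts (passage 13) were plated 16-24 hr, then exposed to compounds (1:260 dilution of DMSO stock) for 48 hours at 37C. After MPER lysis, β-galactosidase reporter activity was read as FDG fluorescence (ex 480/em 540) after 30 minutes.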
GLP1R ag = agonists of human GLP-1 receptor; hit rate 0.007% among 380,000; HEK293 GLP-1R CRE-luciferase, luminescence, 4-6 h; cells express a hypersensitive GLP-1R form; Potency, µM (doses to about 45.6 µM), for inactives: at the highest dose activation, actives largely listed as activators; AID 624172; P43220; further: % of control where 0% means no effect
GLP1R cytotox = cytotoxic in the GLP-1 receptor inverse agonist counter-screen | AID 624418 | HEK293 cAMP-luciferase reporter cells, luminescence, 24 h | hit rate 0.13% among 410,000 | Potency, µM (doses to about 38.3 µM), inactives show at the top dose activity change, negative = inhibition, most hits filed as inhibitors;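 further: loss of luciferase light is scored as toxicity; on the % scale 0 is the no-effect control and ±100 the full control effect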
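To flag toxic compounds, the library was rerun on cells for 24 hr at 37 deg C and 5% CO2. Viability-linked luminescence was captured 12 min after adding luciferase detection reagent.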
BRCA1 expr up = BRCA1 expression activation; MCF7-BRCA1-FFLuc reporter, luminescence, 48 h; response scale: scaled: vehicle 0%, 10 µM genistein 100%; Potency, µM (top dose mostly 46.1 µM), for the others: at the highest dose activation, most hits filed as activators; hit rate 1.1% among 380,000; further: nearly all actives have a fitted effect of over 80% in size
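Quantitative HTS in MCF7 cells stably reporting BRCA1 expression via firefly luciferase. Compound treatment lasts 48 h at 37 °C in phenol-red free MEM. Activation is expressed relative to genistein at 10 microM and DMSO.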
* hit, by the source's call; [ ] = another dose, or the depositor's remark. Compounds with a hit are over-represented: about 2.7% of the library has one in this group of screens. The call rests on the fitted dose curve; in most records, active means well fitted curve in the direction sought with a large enough effect; inconclusive means small, poorly fitted or top-dose-only effect, or another doubt; inactive means no such curve, though single readings can be large; an effect the other way counts as inactive or inconclusive. Potency means the concentration at half of the fitted maximal effect.

O=C(c1cccc(-c2ccco2)c1)N1CCCC(N2CCN(c3ccc(F)cc3)CC2)C1 (configuration not stated) was read as GLP-1R inv ag 10µM*, a7 integrin act 16%, GLP1R ag -16%, GLP1R cytotox -3% and BRCA1 expr up -62%.
`Cc1ccc(NC(=S)Nc2cc(-c3ccccc3)[nH]n2)cc1Cl` gave GLP-1R inv ag -26%, a7 integrin act 15%, GLP1R ag 8%, GLP1R cytotox inconclusive and BRCA1 expr up -72%.
Cc1nnc2c(Nc3cccc(O)c3)nc3ccccc3n12 was read as GLP-1R inv ag 8% and GLP1R cytotox -6%.
Screening CC(NCC(=O)Nc1ccccc1C(=O)NC1CC1)c1cccs1 (configuration not stated) returned GLP-1R inv ag 13%, a7 integrin act -11%, GLP1R ag 18%, GLP1R cytotox -8% and BRCA1 expr up -12%.
Screening O=C(NCc1ccccc1)C(c1ccccc1)n1c(-c2ccccn2)nc2ccccc21 (configuration not stated) returned GLP-1R inv ag 7.9µM* and GLP1R cytotox -2%.
`C=C1C=C(C(F)(F)F)n2ncc(C(=O)NCc3ccc(F)cc3)c2N1` gave BRCA1 expr up -10%.
For Cc1cc(C)c2nc(N3CCCC(C(=O)NCCN4CCOCC4)C3)sc2c1 (configuration not stated) the results were GLP-1R inv ag 0%, a7 integrin act 8%, GLP1R ag 2%, GLP1R cytotox 15% and BRCA1 expr up 2.8µM*.
`CN1CCN(CC(=O)N2c3ccccc3C(C)(c3ccc(Cl)cc3)CC2(C)C)CC1` (configuration not stated) gave GLP-1R inv ag inconclusive, a7 integrin act -43%, GLP1R ag 13%, GLP1R cytotox -1% and BRCA1 expr up -45%.
For CN1CCC(N(C)C(=O)c2ccc(Cl)c(S(=O)(=O)N(C)c3ccc(Cl)cc3)c2)CC1 the results were GLP-1R inv ag 11µM*, a7 integrin act -31%, GLP1R ag -1%, GLP1R cytotox -14% and BRCA1 expr up -26%.
For Cc1cc(=O)[nH]c(SCC2COC3(CCCCC3)O2)n1 (configuration not stated) the results were GLP-1R inv ag 0%, a7 integrin act 0%, GLP1R ag -2%, GLP1R cytotox 3% and BRCA1 expr up 7%.
For CNC(=O)c1c(NC(=O)c2ccc(S(=O)(=O)N3CCCc4ccccc43)cc2)sc2c1CCN(C)C2 the results were GLP-1R inv ag 4.5µM*, a7 integrin act -4%, GLP1R ag 14%, GLP1R cytotox 3% and BRCA1 expr up -5%.
C/C(=N/NC(=O)CNC(=O)CCc1ccccc1)c1ccc(Cl)cc1 was read as GLP-1R inv ag inconclusive, a7 integrin act 5%, GLP1R ag 0%, GLP1R cytotox inconclusive and BRCA1 expr up 3%.
Cc1ccc(-c2nc(CS(=O)(=O)CC(=O)N3CCN(c4ccccc4)CC3)c(C)o2)cc1 was read as GLP-1R inv ag inconclusive and GLP1R cytotox -10%.
O=C(Nc1nccs1)c1cncc(Br)c1 was read as GLP-1R inv ag -6%[0.307 µM], a7 integrin act 22%, GLP1R ag 1%, GLP1R cytotox 2%[0.307 µM] and BRCA1 expr up 3.5µM*.
O=C(Oc1c(Br)cc(C(=S)N2CCOCC2)cc1Br)c1ccc(Cl)cc1 was read as GLP-1R inv ag 10µM*, a7 integrin act -11%, GLP1R ag -8%, GLP1R cytotox inconclusive and BRCA1 expr up -38%.
`COc1ccc(Cc2nc3ccc(C(=O)NCCCSC)cc3o2)cc1OC` gave GLP-1R inv ag 42%, a7 integrin act inconclusive, GLP1R ag 15%, GLP1R cytotox -1% and BRCA1 expr up 13µM*.
Screening COc1ccc(C(=O)COC(=O)c2cc(=O)[nH]c3ccccc23)c(OC)c1 returned GLP-1R inv ag 18%, a7 integrin act 26%, GLP1R ag -4%, GLP1R cytotox 5% and BRCA1 expr up 13µM*.
For Cc1cc(C)c(NC(=O)c2sc3nc(C)cc(C)c3c2N)c(C)c1 the results were GLP-1R inv ag 10%, GLP1R ag -3%, GLP1R cytotox -13% and BRCA1 expr up -38%.
For CCC(Oc1ccc(F)cc1)C(=O)Nc1nc(-c2ccc(F)cc2)ns1 (configuration not stated) the results were GLP-1R inv ag 10µM* and GLP1R cytotox -24%.
For CN(C)CCNC(=O)c1ccc2c(c1)N(Cc1ccc(F)cc1)CCS2 the results were GLP-1R inv ag 3.2µM*, a7 integrin act 0%, GLP1R ag -3%, GLP1R cytotox 1% and BRCA1 expr up 0%.
Screening Cc1ccsc1/C=N/Nc1cccc(C(=O)O)c1 returned GLP-1R inv ag 4.5µM*, a7 integrin act -9%, GLP1R ag -9%, GLP1R cytotox -3% and BRCA1 expr up -105%.
Screening COc1cccc(NC(=O)CSc2nc3cc(OC)c(OC)cc3c3nc(-c4ccccc4)nn23)c1 returned GLP-1R inv ag 5%, GLP1R ag 0%, GLP1R cytotox -1% and BRCA1 expr up 22%.
Cn1cc([N+](=O)[O-])c(C(=O)Nc2ccc3nc(-c4ccccc4)[nH]c3c2)n1 was read as GLP-1R inv ag 73%, a7 integrin act -29%, GLP1R ag 9%, GLP1R cytotox inconclusive and BRCA1 expr up 4µM*.
`CC[C@@H]([C@H](C)O)n1ncn(-c2ccc(N3CCN(c4ccc(OCC5CO[C@@](Cn6cncn6)(c6ccc(F)cc6F)C5)cc4)CC3)cc2)c1=O` (some centres not stated) gave GLP1R ag -5%.
`COc1ccc(CCNC(=O)CCCn2c(=O)c3ccccc3n(Cc3c(C)cc(C)cc3C)c2=O)cc1OC` gave GLP-1R inv ag 1%, GLP1R ag 2%, GLP1R cytotox 5% and BRCA1 expr up 6%.
COC(=O)CSc1nc(N2CCCCC2)c2c(c1C#N)CCCC2 was read as GLP-1R inv ag 10µM*, a7 integrin act 14%, GLP1R ag -1%, GLP1R cytotox 21% and BRCA1 expr up 3%.
Screening CCOc1ccccc1CNC(=O)c1ccc(NC(=O)N2CCSc3ncccc32)cc1 returned GLP-1R inv ag 3% and GLP1R cytotox 0%.
For O=P(O)(O)OC(Cn1cncn1)(Cn1cncn1)c1ccc(F)cc1F the results were GLP1R ag -2%.
Fc1cccc(NC(=S)NCc2ccccn2)c1 was read as GLP-1R inv ag inconclusive, a7 integrin act -19%, GLP1R ag 3%, GLP1R cytotox 10µM* and BRCA1 expr up 44%.
Screening Cc1ccc(NC(=O)CC2Nc3ccccc3NC2=O)cc1Cl (configuration not stated) returned GLP-1R inv ag 10µM*, a7 integrin act -42%, GLP1R ag -23%, GLP1R cytotox -4% and BRCA1 expr up -68%.

From PubChem BioAssay
